# Rows were chosen to be rich in hits. Some 2.4% of all compounds tested hit in one or more screens of this group.
# D2 ag-1 – Beta-Arrestin HTS for Positive Allosteric Modulators of the Human D2 Dopamine Receptor: Agonists; 360,000 tested, 0.084% active; D(2) dopamine receptor (Homo sapiens), P14416; DiscoveRx PathHunter D2 beta-arrestin, luminescence, 90 min; 100% = 57 uM dopamine signal; activation, % (concentration not given with the values); in the data active = activation above about 40%
# Target sequence (P14416 whole entry, looked up): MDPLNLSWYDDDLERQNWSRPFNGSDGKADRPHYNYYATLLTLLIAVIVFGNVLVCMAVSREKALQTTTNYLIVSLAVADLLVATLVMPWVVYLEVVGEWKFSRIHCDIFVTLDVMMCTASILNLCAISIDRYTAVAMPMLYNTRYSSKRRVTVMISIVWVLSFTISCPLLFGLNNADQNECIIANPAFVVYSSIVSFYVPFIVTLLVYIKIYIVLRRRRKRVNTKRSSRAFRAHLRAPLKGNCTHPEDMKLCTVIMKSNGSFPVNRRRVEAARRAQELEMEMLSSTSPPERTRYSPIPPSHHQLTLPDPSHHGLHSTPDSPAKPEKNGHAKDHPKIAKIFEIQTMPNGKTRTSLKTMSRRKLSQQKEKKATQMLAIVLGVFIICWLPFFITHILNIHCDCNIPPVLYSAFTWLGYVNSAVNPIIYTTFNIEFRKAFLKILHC
#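 Agonist mode: compounds alone added to overnight-plated D2 PathHunter cells for 90 min at 37 C, with 57 uM final dopamine (EC100) defining full response. Beta-arrestin recruitment detected by chemiluminescent reagent, read after 1 h at ambient temperature.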
# D2 PAM-1 – Beta-Arrestin HTS for Positive Allosteric Modulators of the Human D2 Dopamine Receptor: Potentiators; DiscoveRx D2 beta-arrestin cells, luminescence, 90 min; 100% = 57 uM dopamine signal; potentiation, % (concentration not given with the values); D(2) dopamine receptor (Homo sapiens), P14416; 360,000 tested, 0.23% active; in the data active = potentiation above about 50%
#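 PathHunter D2 cells, attached overnight at 37 deg C, received compound in DMSO plus dopamine at EC20 (50 nM final) for 90 min at 37 deg C. Beta-arrestin recruitment was read as luminescence after 1 h with detection reagent at ambient temperature.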
# D2 ag-2 – HTS Assay for Allosteric Agonists of the Human D2 Dopamine Receptor: Primary Screen for Agonists | D(2) dopamine receptor (Homo sapiens), P14416 | HEK293 T-REx D2 cells, calcium flux agonist mode | activation, % at 2 µM | 340,000 tested, 0.53% active | AID 485358, 2010;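 active = activation over 3 SD above normal in the single-dose calcium agonist read, cut at about 30% in these data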; also: 0% is about no effect
#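 Tetracycline-induced HEK293 T-REx cells with force-coupled D2 receptor, plated overnight at 30 C, loaded with no-wash calcium dye. After a 10 s baseline, compound was pin-added and calcium flux read kinetically for 180 s; calcium rises flagged agonists.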
# D2 PAM-2 – HTS Assay for Positive Allosteric Modulators of the Human D2 Dopamine Receptor: Primary Screen for Potentiators; D(2) dopamine receptor (Homo sapiens), P14416; HEK293 T-REx D2, calcium flux, EC20 dopamine potentiation; potentiation, % at 10 µM; 340,000 tested, 0.34% active; AID 485347, 2010;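 active = potentiation over 3 SD above the plate norm, cut at about 30% in these data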; also: 0% is about no effect
#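 Calcium flux readout, no-wash dye, 1 read/s. Inducible HEK293 Trex D2 line, overnight 30 C. Compound alone 180 s (agonist flags), then EC20 dopamine, another 180 s to score potentiation.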
# D2 antagonist – HTS Assay for Allosteric Antagonists of the Human D2 Dopamine Receptor: Primary Screen for Antagonists; HEK293 TREx D2 cells, calcium flux, dopamine EC80; inhibition, % at 10 µM; 340,000 tested, 2% active; in the data active = inhibition above about 30%; inactive = below that, where a call was filed; also: 0% is about no effect
#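 In this primary screen, negative modulation is detected by tracking calcium flux after an EC80 dopamine challenge in inducible HEK293 T-REx D2 cells preexposed to test compound for 180 s.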
# An asterisk follows results filed as active; · = not tested or not shown.
SMILES,D2 ag-1,D2 PAM-1,D2 ag-2,D2 PAM-2,D2 antagonist
Cc1ccccc1Nc1nnc(-c2ccc(C)c(S(=O)(=O)N3CCCCC3)c2)c2ccccc12,·,·,-3,·,·
O=C(Nc1cccc(-c2ccc(N3CCOCC3)nn2)c1)c1ccc(Cl)cc1,1,20,0,-15,31*
CCSc1oc(-c2ccco2)nc1S(=O)(=O)c1ccc(C)cc1,-4,-8,-1,34*,-2
CCOC(=O)c1sc2ccccc2c1S(=O)(=O)N1CCN(c2cccc(C)c2)C(C)C1 (stereo not given),·,·,1,-8,·
Cc1cc(C)cc(-n2nnc(-c3nc(-c4ccc5c(c4)OCO5)no3)c2C)c1,·,·,0,3,·
Cc1ccc(C(=O)NCCn2cc(SCC(=O)Nc3cc(C)on3)c3ccccc32)cc1,4,1,-1,-26,32*
O=C1N/C(=N\S(=O)(=O)Cc2ccccc2)S/C1=C/c1cc([N+](=O)[O-])ccc1O,-9,-14,59*,2,31*
O=C(CN1C(=O)COc2ccc(S(=O)(=O)Nc3ccccc3)cc21)NCc1ccccc1Cl,·,·,0,-4,·
CC(=O)N1c2ccc(S(=O)(=O)NCC3CCC(C(=O)NCCC(C)C)CC3)cc2CC1C (stereo not given),·,·,·,-13,·
NS(=O)(=O)c1ccc(NC(=O)CN2CCN(c3ccc(F)cc3)CC2)cc1,·,·,2,4,·
NS(=O)(=O)c1ccc(CCNC(=O)CNC(=O)c2ccc(Br)o2)cc1,-3,-5,0,-25,66*
CCN1CCSc2ccc(C(=O)NCc3cccc(F)c3)cc21,-6,-9,1,-15,44*
COc1ccc(N2CCN(CCCNC(=O)c3cc4sccc4n3C)CC2)cc1,4,-22,38*,-27,40*
Cc1nn(CC(=O)N2CCN(c3ccccc3)CC2)c(=O)c2cc3sccc3n12,·,·,0,·,·
OCCN(Cc1ccccc1)CC1CC2C=CC1C2 (stereo not given),-2,5,0,9,37*
Cc1ccc(-c2noc(CCC(=O)NCCCN3CCN(c4cccc(Cl)c4)CC3)n2)cc1,-5,-44,0,8,-18
O=c1[nH]c(-[n+]2ccccc2)c(/C=N/NC([S-])=Nc2ccccc2)s1,-1,-9,30*,6,15
O=C(Nc1cccc(S(=O)(=O)N2CCOCC2)c1)C(c1ccccc1)N1CCCCC1 (stereo not given),-2,-6,·,·,·
CC(=O)NC12CC3CC(C1)CC(C(=O)OCC(=O)Nc1c(F)cccc1F)(C3)C2,1,-7,0,-6,37*
COc1ccccc1-c1cc2nc(C)c(CCC(=O)Nc3ccc(Br)c(C)c3)c(C)n2n1,·,·,0,-3,·
Cn1c(CSCc2ccccc2Cl)nnc1SCC(=O)Nc1nccs1,1,-2,0,11,60*
C=CCNC(=O)c1ccccc1NC(=O)COc1ccccc1,-2,-6,0,-2,59*
CC(C)c1cnc2c(c1SCC(=O)NCc1ccccc1Cl)c(=O)n(C)c(=O)n2C,·,·,0,9,·
O=C(NCc1ccc2c(c1)OCO2)C(=O)NCC1CCCO1 (stereo not given),-3,-7,0,4,10
CCOc1ccccc1NC(=O)C(=O)Nc1ccc2nc3n(c(=O)c2c1)CCCCC3,·,·,0,13,·
CC(C)n1c(O)c(N=NC(=O)CNC(=O)c2cccnc2)c2ccccc21,-5,-34,0,3,41*
Cc1ccc(NC2=C/C(=N/S(=O)(=O)c3cccs3)c3ccccc3C2=O)cc1,14,58*,0,4,-20
CC(C(=O)NCC1CCCCC1)N1CCc2ccccc2C1 (stereo not given),-1,-31,2,-19,54*
CC(=O)Nc1ccc(NC(=O)c2ccc([N+](=O)[O-])cc2Cl)cc1,0,-2,3,-15,16

# Screens as filed in PubChem.
